We go through 41 compounds from ChEMBL document CHEMBL4888484, “Replenishing the malaria drug discovery pipeline: Screening and hit evaluation of the MMV Hit Generation Library 1 (HGL1) against asexual blood stage Plasmodium falciparum ,using a nano luciferase reporter read-out” (2022).

The campaign covered roughly 150,000 compounds. About 540 (0.36%) showed an effect of 50% or more. This is one part of a sample in which strong results are shown more often than they occur.

This assay concerns Plasmodium falciparum. Briefly: Primary screen in NF54 nanoGlo assay, in single point, at 2uM, 72h; a lower Z score goes with more inhibition. The assay is classed as functional, Erythrocyte. As to conditions: timepoint 72 hour.
For `Cc1nonc1CN1CC[C@@]2(CCCN(C3CCCCC3)C2=O)C1`, the % Inhibition (usually the change of the read-out against control, counted positive when it falls) was found to be -1% and the Z score is given as 0.17.
As to `CCN(CC)C(=O)c1cnc2snc(C)c2c1N1CCC(C(=O)Nc2ccc(Br)c(C)c2)CC1`, the “% Inhibition” value amounted to 1% and the Z score is -0.18.
Regarding `O=C(O)CCC(=O)NC1=NN2C(=NC(c3ccccc3)=C[C@H]2c2ccc(Cl)cc2)N1`, the “% Inhibition” value worked out at -39% and the Z score is given as 4.56.
Taken in the same sequence, the figures for `CC1CN(C(=O)CN(C)c2cnccn2)CC(C)O1` (configuration not stated) were -5% and 0.83.
Turning to `Fc1cnc(OC2Cc3ccccc3C2)nc1`, the “% Inhibition” value was 60% and the Z score is listed as -5.26.
`CCC[C@H](NC1CCN(C(=O)OC)CC1)C1CC1`: the “% Inhibition” value was 7% and the Z score is reported as -0.96.
The corresponding values for `COc1nccnc1-c1cc(O)cc(CC[C@H]2CCCCN2)c1` are -23% and 3.42.
On to `CCN(CC)c1ccc(CNC(=O)[C@H](C)c2c(C)noc2C)cc1F`, for which the “% Inhibition” value is on record as -12% and the Z score was 1.74.
Taken in the same sequence, the figures for `C[C@H]1CCc2c(cnc3c(C(=O)NCc4ccccc4)cnn23)C1` were 33% and 0.71.
Taken in the same sequence, the figures for `CCOC(=O)c1cn(CC)c2cc(NC3CCCCC3)c(F)cc2c1=O` were 67% and -12.03.
The corresponding values for `Cc1c(Cl)cccc1NC(=O)c1sccc1S(=O)(=O)N1CCc2ccccc2C1` are 1% and -0.1.
With `CCC1=Nc2ccccc2N=C(NC(=O)c2ccc(F)cc2)[C@H]1c1ccc(OC)c(OC)c1`, the “% Inhibition” value is on record as -11% and the Z score is listed as 1.75.
The corresponding values for `O=S1(=O)NC[C@H](O)CNC[C@@]2(COc3cc(-c4ccccc4)ccc31)C[C@@H](O)[C@@H](O)C2` are -14% and 1.78.
Take `COc1cccc(-c2cc(O)cc(CC[C@H]3CCCCN3)c2)n1`: the “% Inhibition” value was found to be 80% and the Z score is -13.26.
Take `CCCN1CCC(NCc2ccc(-c3cccc(Cl)c3Cl)o2)CC1`: the “% Inhibition” value came to 55% and the Z score stood at -11.87.
The corresponding values for `CN1CCC(N2CCC[C@H]2c2nc(-c3ccc(F)cn3)no2)CC1` are 15% and -1.76.
The corresponding values for `C[C@@H](NC(=O)c1ccco1)c1ccccc1` are 0% and 0.04.
Taken in the same sequence, the figures for `O=C(Cn1cnc2ccc(Cl)cc2c1=O)NCCCc1ccccc1` were 2% and -0.27.
`Cc1ccccc1CC(=O)N[C@H]1CCCCNC1=O`: the “% Inhibition” value is 0% and the Z score was 0.03.
With `Cc1oc(-c2ccn[nH]2)cc1S(=O)(=O)Nc1cccc(Cl)c1`, the “% Inhibition” value is reported as 59% and the Z score is -0.35.
For `Nc1n[nH]c(-c2ccc(Br)o2)n1`, the “% Inhibition” value is given as 4% and the Z score is reported as -0.5.
The corresponding values for `CCCC(CCC)C(=O)Nc1ccc(O)cc1C(=O)O` are 40% and -0.25.
The corresponding values for `COC[C@H]1CCCN1S(=O)(=O)N1CCC(c2cc[nH]n2)CC1` are -7% and 0.81.
For the compound `O=C(Nc1ccc(C2(c3ccc(NC(=O)c4ccc(F)cc4)cc3)c3ccccc3C(=O)c3ccccc32)cc1)c1ccc(F)cc1`, the “% Inhibition” value came to 77% and the Z score was -2.85.
As for `Cc1cccc2ncc(C(=O)N[C@@]34COC[C@@H]3C4)n12`, the “% Inhibition” value is given as -12% and the Z score came to 1.31.
In the case of `O=c1c2ccccc2nc(Cc2ccccc2)n1Nc1ccccc1`, the “% Inhibition” value is listed as -13% and the Z score worked out at 1.76.
As for `CCCc1cnc(C)nc1-c1ccnc2c1ccn2C`, the “% Inhibition” value worked out at -4% and the Z score was 0.73.
Taken in the same sequence, the figures for `CNc1cc(C)nc(N2C[C@H](C)[C@@](O)(C3CC3)C2)n1` were 7% and -1.4.
For the compound `COc1ccc(-c2oc(C)c(C)[n+]2[O-])cc1OC`, the “% Inhibition” value is 71% and the Z score is 0.43.
The corresponding values for `Clc1ccc(-c2nnc(-c3ccco3)c3nocc23)cc1` are 3% and -0.41.
The corresponding values for `Cn1n[n+](CC(=O)Nc2ccccc2Cl)c2ccccc21` are 41% and -0.29.
As for `Cc1nc(-n2cnnc2)ccc1-c1cc(O)cc(CC[C@H]2CCCCN2)c1`, the “% Inhibition” value is reported as -7% and the Z score is listed as 0.8.
The corresponding values for `CCCC(C)NC(=O)C(C)NC1CCN(C(C)=O)CC1CC` (configuration not stated) are -2% and 0.22.
For `O=C(CN1C(=O)c2ccccc2C1=O)NC1CCN(Cc2ccccc2)CC1`, the “% Inhibition” value was 4% and the Z score is recorded as -0.5.
The corresponding values for `O=C(NCc1ccc(Br)cc1)NC1CC2OCCCC12` (configuration not stated) are -11% and 1.4.
As for `CCn1cncc1CNC1CCN(c2ccc3c(c2)CCC3)CC1`, the “% Inhibition” value is recorded as -14% and the Z score was found to be 1.42.
Taken in the same sequence, the figures for `O=C(c1cccc(-n2cnnn2)c1)N1CCN(C(c2ccccc2)c2ccccc2)CC1` were 10% and -1.28.
Regarding `Cc1cccc(N2CCO[C@@H](CF)C2)n1`, the “% Inhibition” value is reported as 5% and the Z score is reported as -0.46.
Regarding `O[C@@H](Cc1ccc2ccccc2n1)c1ccccc1`, the “% Inhibition” value came out at 33% and the Z score is reported as 0.78.
In the case of `CCc1cnc(Cn2nc(-c3ccccc3)cc(C(F)(F)F)c2=O)o1`, the “% Inhibition” value was -6% and the Z score is recorded as 0.55.
`CCn1nc(C)cc1C(=O)N[C@H]1CC2(CCCCC2)Oc2ccccc21`: the “% Inhibition” value was -13% and the Z score came out at 1.49.
